According to PubChem BioAssay AID1347416 (National Center for Advancing Translational Sciences (NCATS), 2020):
Screen size: about 4,100 compounds; about 1,600 (39%) were called active. About 25% were inconclusive and are not listed. Calls come from the whole dose curve; as a rule, active = well fitted inhibition curve with a large enough effect; inconclusive = small, poorly fitted or top-dose-only effect; inactive = no such curve, though single readings can be large or run the other way. Some of the results follow.

Test: qHTS Validation assay for Inhibitors of Plasmodium falciparum Dd2 growth in vitro; note: nearly all actives have a fitted effect of over 70% in size
Conditions: P. falciparum Dd2 in RBCs, SYBR Green growth, 72 h; series mostly up to 28.7 µM; activity change, negative = inhibition: at the top concentration
Procedure, shortened: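 P. falciparum Dd2-infected red blood cells (2.5% hematocrit, 0.3% parasitemia) grown 72 h at 37 °C under 5% O2 with compounds in a titration, 29 uM to 0.5 nM final. Growth read as SYBR Green-1 fluorescence after ~16 h lysis; artesunate 300 nM as positive control.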
% is set by controls: 0 for no effect and ±100 for the full control effect; potency is the fitted concentration of half-maximal effect.

Potency, active:
c1ccc2cc3c(NCCN4CCOCC4)ccnc3cc2c1 1.68 µM
CCCc1ccc(C(=O)NC(=O)c2ccccc2O)cc1 1.06 µM
CCc1nc2c(c(-c3ccc(O)cc3)n1)CCN(Cc1ccc(OC(F)(F)F)cc1)CC2 1.5 µM
Oc1cc(NCc2ccc(F)cc2)cc2cccnc12 4.73 µM
OC(c1ccc(Cl)cc1)C(CN1CCOCC1)c1ccccc1 (stereo unspecified) 2.99 µM
Cc1ccc(NC(=O)CCS(=O)(=O)c2cc(Br)cc3c2N(C(=O)C2CC2)CC3)cc1 2.37 µM
COc1ccc2cc1Nc1ccc(cc1)C[C@H](NCc1ccc(C)o1)C(=O)N(C)[C@@H](C(=O)NCc1ccccc1)C2 5.31 µM
CCOc1ccc2[nH]c3c(NCCN(C)C)ncnc3c2c1 16.8 µM
Cc1ccc([S+](=O)([O-])N2CCC3(CCN(Cc4cccs4)c4ccccc4O3)CC2)cc1 18.8 µM
CC(C)(C)c1ccc(-c2noc(-c3ncn4c3COC(c3ccc(F)cc3)C4)n2)cc1 (stereo unspecified) 15 µM
CCOC(=O)c1ccccc1NC(=O)c1cn(CC(C)C)c(=O)c2cc(OC)c(OC)cc12 8.41 µM
CCn1c2c(c(=N)c3ccccc31)CCC2 6.68 µM
COc1ccc(Nc2cnc3ccc(-c4ccc(OC)c(OC)c4)nn23)cc1 1.72 µM
COc1ccccc1NC(=O)CSc1nc2c(oc3ccccc32)c(=O)n1-c1ccc(C)cc1 15 µM
COc1ccc(/C=N/Nc2nc(Nc3ccccc3)nc(N3CCCC3)n2)cc1[N+](=O)[O-] 6.68 µM
COc1ccc2c(c1)c(CN1CCCCCCN(C)C(=O)[C@@H]3CCC[C@@H]31)cn2C 15 µM
CCOc1ccc(CN2C(=O)c3ccccc3Sc3ccc(C(=O)N4CCN(C)CC4)cc32)cc1 0.299 µM
O=[N+]([O-])c1ccc(N2CCN(C(=S)NC3CCCCC3)CC2)cc1 1.88 µM
COc1ccc(NC(=O)O[C@@H]2CC[C@]3(C)C(CC[C@@H](O)[C@H]3CC(=O)NCc3ccccc3OC)[C@]2(C)CO)cc1 (stereo partly specified) 6.68 µM
CN(C)C[C@@H]1CN(C)C[C@H]1NS(=O)(=O)c1ccc(Br)cc1 13.3 µM
O=C(Nc1ccccc1O)c1ccc(NC(=O)C2CC2)cc1 4.73 µM
CC(C)C(=O)Nc1oc(-c2ccccc2)cc1C#N 6.68 µM
Cn1c(SCC(=O)N2c3ccccc3CCc3ccccc32)nnc1-c1cc2ccccc2cc1O 8.41 µM
COc1ccccc1N1CCN(CCCNC(=O)c2cnn(-c3cccc(Cl)c3)c2C2CCN(C(=O)OC(C)(C)C)CC2)CC1 2.11 µM
CS(=O)(=O)c1ccc(C(=O)Nc2ccc(-c3nc4ccccc4[nH]3)cc2)cc1 7.5 µM
COc1cc(NC(=O)c2ccc(N)nc2)cc(C(=O)Nc2cccc(C(F)(F)F)c2)c1 5.31 µM
COc1ccc(-c2cc(C(=O)Nc3cc(OC)cc(C(=O)Nc4cccc(C(F)(F)F)c4)c3)[nH]n2)cc1 5.31 µM
O=C(Nc1ccc(Nc2ccncc2)cc1)c1ccc(Nc2ccnc3ccc([N+](=O)[O-])cc23)cc1[N+](=O)[O-] 1.33 µM
CCOC(=O)c1c(C)oc2c1C(=O)c1ccccc1C2=O 0.422 µM
Cc1ccc(C(=O)N2CCC(c3c[nH]c4ccccc34)(c3c[nH]c4ccccc34)CC2)cc1 8.41 µM
CC1Cn2c(nnc2-c2cc3ccccc3cc2O)S1 (stereo unspecified) 4.73 µM
CCn1c(SCC(=O)NCCc2ccccc2)nc2sc3c(c2c1=O)CCN(C)C3 5.31 µM
COc1ccccc1Nc1c2c(nc3ccc(NC(=O)/C=C/c4cccc(OC)c4OC)cc13)CCCC2 5.96 µM
CCCN1CCc2c(sc3nc(SC)n(-c4ccccc4)c(=O)c23)C1 2.66 µM
COc1ccc(Oc2c(C(F)(F)F)oc3c(CN4CCCC(C)C4)c(O)ccc3c2=O)cc1 (stereo unspecified) 2.37 µM
CCCN1C(CC(C)C)=NS(=O)(=O)c2cc(NC(=O)c3ccco3)ccc21 7.5 µM
CC1(c2ccccc2)N(Cc2cccnc2)C(=O)OC12CCN(C(=O)Cc1ccc(Cl)cc1)CC2 (stereo unspecified) 13.3 µM

Activity change, negative = inhibition, inactive:
COc1ccc(S(=O)(=O)N2CCN(C(=O)c3cc(-c4ccccc4OC)n[nH]3)CC2)cc1 12.6%
O=C1Nc2ccccc2CN(CC2CC2)C12CCNCC2 1.97%
c1ccc(-c2noc(-c3ccn4c(CN5CCN(c6ccccn6)CC5)nnc4c3)n2)cc1 -6.11%
COc1ccc(C2Cn3nnc(C(=O)NCc4ccc(F)cc4Cl)c3CO2)cc1 (stereo unspecified) -9.54%
CCOc1ccc(-c2cc3c(=O)n(CCNC(=O)c4ccccc4)ccn3n2)cc1 13.3%
O=C(CCC1CCCN(C(CO)CO)C1)N1CCN(Cc2ccccc2)CC1 (stereo unspecified) 32%
CC1=C(C(=O)NCc2ccccn2)C2(CCC(C)CC2)OC1=O (stereo unspecified) 26.2%
Cn1nc(-c2nncn2CC2CC2)c2c1CCN(C(=O)c1[nH]nc3c1COc1ccccc1-3)C2 -23.7%
Cc1cccc(C)c1NC(=O)CN1C(=O)NC(c2ccccc2Cl)C2=C1COC2=O (stereo unspecified) -22%
COCC1CN(C)CC12CCN(C(=O)CC1=CCCCC1)CC2 (stereo unspecified) -27.3%
COc1cccc(CN2CCC3(CC2)Cc2ccccc2NC3=O)c1 -8.07%
CCCN(CCC)CCCNC(=S)Nc1ccc2nc(N3CCCC3)cc(C)c2c1 -17.7%
COc1ccc(-n2nc(C3CCN(Cc4ccncc4)CC3)[nH]c2=O)cc1 10.1%
COCCN1C(=O)CS(=O)(=O)C12CCN(C(=O)C1(c3ccccc3)CC1)CC2 1.25%
Cc1cc(/C(N)=N/OC(=O)c2ccccc2Cl)no1 5.14%
Cc1ccccc1C(=O)N1CCCCC12Cc1ccccc1NC2=O (stereo unspecified) 40.8% [at 43.1 µM]
CC(C(=O)N1CCc2ccccc21)N1CCc2ccccc2C1 (stereo unspecified) -5.58%
O=C(Nc1ccccc1F)N1CCCCCC1c1nc(-c2cccnc2)no1 (stereo unspecified) 23.3%
COCCN1C(=O)CCC2(CNC(=O)CCc3nc4ccccc4[nH]3)CCCC=C12 (stereo unspecified) 12.1%
O=C(NC[C@H]1OC[C@@H](NCc2ccccc2F)[C@@H]1O)Nc1ccccc1 -11.3% [at 43.1 µM]
CC(C)CN1C(=O)CO[C@H](c2ccc(NC(=O)C3CCCC3)cc2)[C@H]1CO 36.8% [at 43.1 µM]
O=C1CCC2(CCN1)CCN(C(=O)C1CCCCC1)CC2 5.58%
S=C(NCc1ccccc1)Nc1ccncc1 12.2%
Cc1noc([C@@H]2CN(C3CCSCC3)C[C@H]2CO)n1 16.2%
Cc1cc(C)cc(NC(=O)NCc2c(-n3cccc3)sc3c2CCCC3)c1 36.2%
COCc1nc(C2CC(NC(=O)c3cc(-c4ccsc4)n[nH]3)C2)cc(=O)[nH]1 (stereo unspecified) 27.8%
Fc1ccc(CN2CC[C@H](c3nc4ccc(C(F)(F)F)cc4[nH]3)C2)cc1F -9.52% [at 43.1 µM]
CC1=C[C@@H](CNS(C)(=O)=O)[C@H](C(C)C)C[C@H]1Cc1nnc(-c2ccccc2F)o1 18.4% [at 43.1 µM]
O=C1COc2ccc(-c3ccc(Cl)cc3)nc2CN1Cc1ccccc1 24% [at 43.1 µM]
COCCNC(=O)C[C@@H]1C[C@H]2O[C@H](CN)[C@@H](O)[C@H]2O1 18.5% [at 57.5 µM]
Cc1ccc(Cl)cc1NC(=O)c1cc(S(=O)(=O)N2CCOCC2)cn1C -14.4%
Cc1nn(C)cc1CN1CCC(O)(c2ccccc2)[C@H](N2CCCC2)C1 (stereo partly specified) -28.5%
CCOC(=O)c1ccc(NC(=O)c2ccco2)cc1 -29.1%
Cc1ccc(-n2cc(-c3ccccc3)nc2S(=O)(=O)CC(=O)Nc2ccc(F)cc2)cc1 -20.6%
O=C1CN(Cc2ccc(-c3ccccc3)cc2)CCN1c1cc(Cl)ncn1 8.44%
COc1ccccc1CCNC(=O)c1cccn1-c1nnc(N2CCCCC2)s1 -6.38%
CNC(=O)N1CCc2c(sc3ncnc(N(C)C)c23)C1 3.51%
COc1ccc(CNC(=O)C[C@@H]2CCNC[C@@H]2Cc2cc(-c3ccccc3)on2)cc1OC 9.35%
CCc1ccccc1NC(=O)c1cn(C)c(=O)c2ccccc12 3.09%
Cc1ccc(CN(C)C(=O)c2cc(COc3ccc(F)cc3Cl)on2)o1 20.9%
Cc1ccc(C(=O)NCc2nnc3c(-c4nc(C(C)C)no4)cccn23)cc1 -1.73%
CCOC(=O)c1c(NC(=O)COc2ccc(F)cc2)sc2c1CCC(C)C2 (stereo unspecified) 21.2%
Cc1ccc(S(=O)(=O)NC[C@H]2O[C@H](Cc3cc(-c4cccc(O)c4)on3)CC[C@@H]2O)cc1 -18.8%
O=C([C@@H]1C[C@H](Oc2cccnc2)CN1C(=O)NCCc1ccccc1)N1CCOCC1 22.2%
N=c1n(N)c2ccccc2n1CC(=O)c1ccc(Br)cc1 -21.2%
CCOc1ccccc1NC(=O)Cn1c(-c2ccccc2)nc(C)cc1=O -19.7%
CCN1c2cc(C(=O)Nc3cccc(Cl)c3)ccc2C(=O)N2CCCCC21 (stereo unspecified) 8.46%
Cc1cccc(-c2nnc(SCC(=O)NC3CC3)n2C)c1 83.7%
Nc1ccc2nc(-c3cccs3)[nH]c2c1 -28.3%
CCC(C)NC(=O)c1cc2c(Cl)nc3ccc(C)cc3c2s1 (stereo unspecified) -5.46%
Nc1nc(N)c2c(ccc3nccc32)[nH]1 7.51%
O=C(NCCc1c[nH]c2ccccc12)c1c(OCC2CC2)cc(=O)n2c1CCOCC2 -39.2%
CCCc1noc(-c2ccn3c(CNC(=O)c4ccc(OC)cc4)nnc3c2)n1 -13.4%
COC(=O)CSc1nc2c(c(-c3ccco3)c1C#N)CCCC2 10.9%
